Tests used:
Assay in all cases: DAPPL (digital affinity profiling via proximity ligation, sequencing); 10 mM Tris-HCl pH 7.5, 50 mM NaCl, 1 mM DTT, 4% glycerol, room temperature, 30 min; GST-TFs on glutathione beads, 16-mer random dsDNA library, 0.1% formaldehyde crosslink after washing; high values mean tight binding
FLI1 = target: T1, FLI1 (Homo sapiens, UniProt Q01543 1-452); details: protein: recombinant; tags: N-terminal GST; dsDNA, one strand shown
T1 sequence: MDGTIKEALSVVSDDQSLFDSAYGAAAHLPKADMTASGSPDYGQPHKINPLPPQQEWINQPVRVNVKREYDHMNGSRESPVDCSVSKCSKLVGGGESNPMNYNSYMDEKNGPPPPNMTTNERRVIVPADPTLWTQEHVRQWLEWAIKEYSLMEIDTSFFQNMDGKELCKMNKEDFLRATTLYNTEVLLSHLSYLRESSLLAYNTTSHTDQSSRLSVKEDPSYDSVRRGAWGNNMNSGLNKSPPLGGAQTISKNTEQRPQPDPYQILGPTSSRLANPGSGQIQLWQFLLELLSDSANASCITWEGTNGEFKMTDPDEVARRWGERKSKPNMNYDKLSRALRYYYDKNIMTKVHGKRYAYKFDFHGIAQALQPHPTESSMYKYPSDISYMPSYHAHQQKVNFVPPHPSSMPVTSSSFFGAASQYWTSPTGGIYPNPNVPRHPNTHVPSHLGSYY
Summary of the method: (§1)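 After expression in yeast as GST fusions, human transcription factors were bound to glutathione beads, DNA-barcoded and mixed with a tag-only sample. The pools were incubated with 200 nmole of a 16-mer random double-stranded DNA library in Tris/NaCl/DTT/glycerol buffer (30 min, room temperature), washed and crosslinked with 0.1% formaldehyde. Proximity ligation with BsaI/T4 ligase ran for 1 h at 37 °C, before PCR amplification and sequencing on an Illumina NextSeq500. Binding signal is a hexamer's read frequency for a factor divided by its frequency for the tag-only sample.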

ELK1 = target: T2, ELK1 (Homo sapiens, UniProt P19419 1-428); details: protein: recombinant; tags: N-terminal GST; dsDNA, one strand shown
T2 sequence: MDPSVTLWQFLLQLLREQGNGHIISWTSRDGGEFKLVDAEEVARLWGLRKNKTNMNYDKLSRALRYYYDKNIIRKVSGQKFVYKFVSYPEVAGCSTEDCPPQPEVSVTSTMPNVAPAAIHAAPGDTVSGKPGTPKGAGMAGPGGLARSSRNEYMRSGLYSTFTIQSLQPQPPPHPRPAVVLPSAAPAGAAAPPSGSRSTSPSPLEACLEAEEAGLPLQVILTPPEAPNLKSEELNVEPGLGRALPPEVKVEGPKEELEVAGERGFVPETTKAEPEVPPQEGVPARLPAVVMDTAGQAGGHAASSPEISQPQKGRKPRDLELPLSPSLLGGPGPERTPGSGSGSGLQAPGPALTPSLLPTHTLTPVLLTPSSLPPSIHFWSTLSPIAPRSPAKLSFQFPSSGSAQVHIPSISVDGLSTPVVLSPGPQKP
Summary of the method: as §1

GABPA = target: T3, GABPA (Homo sapiens, UniProt Q06546 1-454); details: protein: recombinant; tags: N-terminal GST; dsDNA, one strand shown
T3 sequence: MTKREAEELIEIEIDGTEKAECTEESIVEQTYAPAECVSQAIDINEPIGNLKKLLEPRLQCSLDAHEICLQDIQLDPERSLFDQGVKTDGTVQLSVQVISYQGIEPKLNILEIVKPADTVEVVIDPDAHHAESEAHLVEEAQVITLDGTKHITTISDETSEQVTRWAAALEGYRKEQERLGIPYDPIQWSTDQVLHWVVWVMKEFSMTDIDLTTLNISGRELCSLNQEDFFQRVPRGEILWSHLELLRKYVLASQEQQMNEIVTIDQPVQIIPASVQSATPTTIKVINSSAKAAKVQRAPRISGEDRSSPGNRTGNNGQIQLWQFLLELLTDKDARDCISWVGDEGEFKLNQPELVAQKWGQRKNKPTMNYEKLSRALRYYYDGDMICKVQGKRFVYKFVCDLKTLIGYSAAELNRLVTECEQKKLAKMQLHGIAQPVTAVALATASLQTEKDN
Summary of the method: as §1

ERG = target: T4, ERG (Homo sapiens, UniProt P11308 1-479); details: protein: recombinant; tags: N-terminal GST; dsDNA, one strand shown
T4 sequence: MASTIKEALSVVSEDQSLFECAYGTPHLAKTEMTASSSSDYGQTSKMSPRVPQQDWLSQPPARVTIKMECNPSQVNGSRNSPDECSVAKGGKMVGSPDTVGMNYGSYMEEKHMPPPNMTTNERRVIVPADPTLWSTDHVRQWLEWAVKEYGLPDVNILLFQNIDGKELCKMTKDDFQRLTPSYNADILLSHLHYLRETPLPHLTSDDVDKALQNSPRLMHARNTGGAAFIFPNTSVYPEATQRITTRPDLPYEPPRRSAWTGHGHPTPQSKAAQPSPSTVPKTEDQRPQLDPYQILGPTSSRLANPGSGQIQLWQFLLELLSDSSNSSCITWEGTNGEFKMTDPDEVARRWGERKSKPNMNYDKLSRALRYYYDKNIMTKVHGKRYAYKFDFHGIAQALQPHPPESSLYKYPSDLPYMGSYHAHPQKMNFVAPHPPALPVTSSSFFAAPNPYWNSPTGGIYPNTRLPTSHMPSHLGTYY
Summary of the method: as §1

ELF1 = ELF1 (Homo sapiens, UniProt P32519 1-619); details: protein: recombinant; tags: N-terminal GST; dsDNA, one strand shown
Chain of ELF1 (P32519 whole entry): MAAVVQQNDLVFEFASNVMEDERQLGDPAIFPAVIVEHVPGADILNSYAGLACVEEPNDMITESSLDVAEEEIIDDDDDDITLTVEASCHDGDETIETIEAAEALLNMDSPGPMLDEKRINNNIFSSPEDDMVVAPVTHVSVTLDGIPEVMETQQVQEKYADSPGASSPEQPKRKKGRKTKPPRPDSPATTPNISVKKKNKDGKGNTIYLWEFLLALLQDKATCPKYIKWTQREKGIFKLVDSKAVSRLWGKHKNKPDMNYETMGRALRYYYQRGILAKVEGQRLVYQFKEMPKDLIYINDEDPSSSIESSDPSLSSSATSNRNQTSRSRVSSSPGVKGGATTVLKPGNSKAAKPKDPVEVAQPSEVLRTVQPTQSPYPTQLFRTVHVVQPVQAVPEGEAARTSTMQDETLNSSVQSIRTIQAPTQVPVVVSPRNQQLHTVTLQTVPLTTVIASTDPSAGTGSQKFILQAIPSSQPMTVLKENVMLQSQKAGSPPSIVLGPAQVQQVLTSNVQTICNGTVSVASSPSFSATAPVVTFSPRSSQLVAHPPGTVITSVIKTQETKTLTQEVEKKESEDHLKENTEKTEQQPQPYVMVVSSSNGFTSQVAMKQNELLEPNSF
Summary of the method: as §1

EHF = target: T5, EHF (Homo sapiens, UniProt Q9NZC4 1-300); details: protein: recombinant; tags: N-terminal GST; dsDNA, one strand shown
T5 sequence: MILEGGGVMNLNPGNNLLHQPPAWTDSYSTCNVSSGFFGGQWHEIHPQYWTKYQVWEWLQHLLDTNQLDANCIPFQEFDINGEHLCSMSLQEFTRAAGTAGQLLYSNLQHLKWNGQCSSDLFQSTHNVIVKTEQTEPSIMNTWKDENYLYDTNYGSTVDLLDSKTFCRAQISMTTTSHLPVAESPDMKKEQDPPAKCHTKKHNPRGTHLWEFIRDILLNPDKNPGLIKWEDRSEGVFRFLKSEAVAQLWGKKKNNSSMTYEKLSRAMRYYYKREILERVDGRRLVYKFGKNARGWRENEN
Summary of the method: as §1

SPI1 = SPI1 (Homo sapiens, UniProt P17947 1-270); details: protein: recombinant; tags: N-terminal GST; dsDNA, one strand shown
Summary of the method: as §1

SPIB = SPIB (Homo sapiens, UniProt Q01892 1-262); details: protein: recombinant; tags: N-terminal GST; dsDNA, one strand shown
Chain of SPIB (Q01892 whole entry): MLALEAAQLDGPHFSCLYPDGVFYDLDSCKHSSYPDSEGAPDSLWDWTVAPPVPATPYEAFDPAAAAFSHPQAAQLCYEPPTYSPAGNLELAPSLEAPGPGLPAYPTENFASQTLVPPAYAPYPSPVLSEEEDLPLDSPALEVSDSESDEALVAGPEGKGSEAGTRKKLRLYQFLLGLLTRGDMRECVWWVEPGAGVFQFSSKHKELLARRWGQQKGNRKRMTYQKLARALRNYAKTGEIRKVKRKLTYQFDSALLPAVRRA
Summary of the method: as §1

ELK3 = target: T6, ELK3 (Homo sapiens, UniProt P41970 1-407); details: protein: recombinant; tags: N-terminal GST; dsDNA, one strand shown
T6 sequence: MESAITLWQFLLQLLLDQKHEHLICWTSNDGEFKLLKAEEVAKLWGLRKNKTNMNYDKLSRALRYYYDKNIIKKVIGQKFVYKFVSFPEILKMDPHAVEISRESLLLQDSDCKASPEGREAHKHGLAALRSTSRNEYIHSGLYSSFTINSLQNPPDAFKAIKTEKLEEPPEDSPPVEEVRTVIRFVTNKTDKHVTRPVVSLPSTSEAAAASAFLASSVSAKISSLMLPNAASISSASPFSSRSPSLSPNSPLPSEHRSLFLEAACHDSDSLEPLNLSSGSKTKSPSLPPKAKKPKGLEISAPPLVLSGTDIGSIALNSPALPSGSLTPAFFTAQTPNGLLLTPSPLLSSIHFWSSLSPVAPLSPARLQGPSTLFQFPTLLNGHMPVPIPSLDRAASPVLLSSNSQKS
Summary of the method: as §1

FEV = target: T7, FEV (Homo sapiens, UniProt Q99581 1-238); details: protein: recombinant; tags: N-terminal GST; dsDNA, one strand shown
T7 sequence: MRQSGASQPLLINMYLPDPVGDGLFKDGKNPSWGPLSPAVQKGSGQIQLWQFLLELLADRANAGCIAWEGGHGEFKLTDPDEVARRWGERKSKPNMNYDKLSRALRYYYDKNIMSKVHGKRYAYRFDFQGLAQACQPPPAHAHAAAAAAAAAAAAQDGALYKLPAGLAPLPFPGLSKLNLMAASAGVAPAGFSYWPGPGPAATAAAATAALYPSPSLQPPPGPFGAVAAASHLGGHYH
Summary of the method: as §1

ETV5 = ETV5 (Homo sapiens, UniProt P41161 1-510); details: protein: recombinant; tags: N-terminal GST; dsDNA, one strand shown
Chain of ETV5 (P41161 whole entry): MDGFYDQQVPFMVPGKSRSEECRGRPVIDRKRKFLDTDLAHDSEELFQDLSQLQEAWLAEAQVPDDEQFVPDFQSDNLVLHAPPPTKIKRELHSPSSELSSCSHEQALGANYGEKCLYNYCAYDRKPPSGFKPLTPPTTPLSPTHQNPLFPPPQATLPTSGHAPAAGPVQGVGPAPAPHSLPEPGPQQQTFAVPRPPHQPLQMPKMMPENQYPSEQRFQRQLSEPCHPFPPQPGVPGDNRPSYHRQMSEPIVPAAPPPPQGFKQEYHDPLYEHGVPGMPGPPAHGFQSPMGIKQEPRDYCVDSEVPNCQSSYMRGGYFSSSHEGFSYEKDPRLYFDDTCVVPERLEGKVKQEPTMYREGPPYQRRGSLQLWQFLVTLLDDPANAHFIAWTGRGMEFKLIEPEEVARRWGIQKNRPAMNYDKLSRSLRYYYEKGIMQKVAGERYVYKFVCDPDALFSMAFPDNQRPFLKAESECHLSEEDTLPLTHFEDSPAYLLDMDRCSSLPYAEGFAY
Summary of the method: as §1

HSF1 = HSF1 (Homo sapiens, UniProt Q00613 1-529); details: protein: recombinant; tags: N-terminal GST; chain copies: 3; dsDNA, one strand shown
Chain of HSF1 (Q00613 whole entry): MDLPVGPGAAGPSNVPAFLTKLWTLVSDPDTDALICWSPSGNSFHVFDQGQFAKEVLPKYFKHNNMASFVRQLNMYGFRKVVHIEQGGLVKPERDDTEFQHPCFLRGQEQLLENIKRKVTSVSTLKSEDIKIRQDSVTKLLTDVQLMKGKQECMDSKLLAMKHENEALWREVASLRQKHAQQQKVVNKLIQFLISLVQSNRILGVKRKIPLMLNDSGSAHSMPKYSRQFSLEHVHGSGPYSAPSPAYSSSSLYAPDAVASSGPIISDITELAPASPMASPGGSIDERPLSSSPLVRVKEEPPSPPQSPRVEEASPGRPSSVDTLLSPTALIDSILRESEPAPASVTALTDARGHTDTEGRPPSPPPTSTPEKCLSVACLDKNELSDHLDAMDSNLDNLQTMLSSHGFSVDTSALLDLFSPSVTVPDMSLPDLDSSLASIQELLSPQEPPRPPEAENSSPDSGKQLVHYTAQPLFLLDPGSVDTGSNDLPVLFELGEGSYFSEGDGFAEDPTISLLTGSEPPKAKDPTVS
Summary of the method: as §1

SPIC = target: T8, SPIC (Homo sapiens, UniProt Q8N5J4 1-248); details: protein: recombinant; tags: N-terminal GST; dsDNA, one strand shown
T8 sequence: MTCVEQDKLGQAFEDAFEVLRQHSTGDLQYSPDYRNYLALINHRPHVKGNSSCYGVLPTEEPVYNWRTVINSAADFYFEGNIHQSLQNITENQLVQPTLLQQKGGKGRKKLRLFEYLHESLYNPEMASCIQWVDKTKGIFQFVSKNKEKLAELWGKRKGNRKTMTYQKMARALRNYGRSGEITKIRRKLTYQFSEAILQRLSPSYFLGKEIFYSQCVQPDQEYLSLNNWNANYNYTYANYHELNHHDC
Summary of the method: as §1

ELF4 = ELF4 (Homo sapiens, UniProt Q99607 1-663); details: protein: recombinant; tags: N-terminal GST; dsDNA, one strand shown
Chain of ELF4 (Q99607 whole entry): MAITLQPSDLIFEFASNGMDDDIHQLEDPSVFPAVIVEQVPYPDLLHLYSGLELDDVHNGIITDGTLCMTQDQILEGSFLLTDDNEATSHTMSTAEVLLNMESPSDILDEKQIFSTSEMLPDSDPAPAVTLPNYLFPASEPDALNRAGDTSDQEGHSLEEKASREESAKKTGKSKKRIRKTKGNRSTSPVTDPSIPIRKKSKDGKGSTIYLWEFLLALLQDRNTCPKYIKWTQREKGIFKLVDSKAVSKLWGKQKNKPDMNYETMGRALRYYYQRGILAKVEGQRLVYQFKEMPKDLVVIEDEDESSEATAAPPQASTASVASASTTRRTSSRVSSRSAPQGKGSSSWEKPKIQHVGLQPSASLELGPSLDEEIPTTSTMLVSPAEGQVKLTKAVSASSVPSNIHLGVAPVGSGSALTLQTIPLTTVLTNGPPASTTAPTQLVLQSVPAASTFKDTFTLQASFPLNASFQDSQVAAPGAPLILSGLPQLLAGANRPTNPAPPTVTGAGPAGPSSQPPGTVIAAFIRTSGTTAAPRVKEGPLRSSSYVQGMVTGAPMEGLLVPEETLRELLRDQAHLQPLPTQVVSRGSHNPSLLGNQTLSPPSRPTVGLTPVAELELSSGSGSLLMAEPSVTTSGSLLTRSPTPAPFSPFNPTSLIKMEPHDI
Summary of the method: as §1

ELK4 = target: T9, ELK4 (Homo sapiens, UniProt P28324-2 1-405); details: protein: recombinant; tags: N-terminal GST; dsDNA, one strand shown
T9 sequence: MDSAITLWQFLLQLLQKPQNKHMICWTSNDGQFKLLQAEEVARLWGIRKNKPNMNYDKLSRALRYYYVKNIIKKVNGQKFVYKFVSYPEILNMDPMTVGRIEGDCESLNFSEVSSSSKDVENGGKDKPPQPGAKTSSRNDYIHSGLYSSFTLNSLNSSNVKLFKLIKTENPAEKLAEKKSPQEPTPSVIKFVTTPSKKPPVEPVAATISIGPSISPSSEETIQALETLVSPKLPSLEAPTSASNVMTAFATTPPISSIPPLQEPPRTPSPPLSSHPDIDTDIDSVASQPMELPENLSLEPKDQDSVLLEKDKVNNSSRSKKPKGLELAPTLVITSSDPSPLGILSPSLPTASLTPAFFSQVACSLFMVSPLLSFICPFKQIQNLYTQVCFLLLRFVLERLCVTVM
Summary of the method: as §1

ETV2 = target: T10, ETV2 (Homo sapiens, UniProt O00321 1-342); details: protein: recombinant; tags: N-terminal GST; dsDNA, one strand shown
T10 sequence: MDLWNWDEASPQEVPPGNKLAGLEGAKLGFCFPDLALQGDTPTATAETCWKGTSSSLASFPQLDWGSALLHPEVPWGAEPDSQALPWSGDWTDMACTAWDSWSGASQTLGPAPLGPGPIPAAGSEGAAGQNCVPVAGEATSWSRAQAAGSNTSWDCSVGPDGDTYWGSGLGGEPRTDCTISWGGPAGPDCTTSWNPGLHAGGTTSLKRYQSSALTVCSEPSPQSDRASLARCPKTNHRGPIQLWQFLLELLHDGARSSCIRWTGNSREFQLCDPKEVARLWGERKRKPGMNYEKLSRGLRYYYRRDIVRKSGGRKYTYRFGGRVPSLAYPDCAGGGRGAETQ
Summary of the method: as §1

ELF3 = target: T11, ELF3 (Homo sapiens, UniProt P78545 1-371); details: protein: recombinant; tags: N-terminal GST; dsDNA, one strand shown
T11 sequence: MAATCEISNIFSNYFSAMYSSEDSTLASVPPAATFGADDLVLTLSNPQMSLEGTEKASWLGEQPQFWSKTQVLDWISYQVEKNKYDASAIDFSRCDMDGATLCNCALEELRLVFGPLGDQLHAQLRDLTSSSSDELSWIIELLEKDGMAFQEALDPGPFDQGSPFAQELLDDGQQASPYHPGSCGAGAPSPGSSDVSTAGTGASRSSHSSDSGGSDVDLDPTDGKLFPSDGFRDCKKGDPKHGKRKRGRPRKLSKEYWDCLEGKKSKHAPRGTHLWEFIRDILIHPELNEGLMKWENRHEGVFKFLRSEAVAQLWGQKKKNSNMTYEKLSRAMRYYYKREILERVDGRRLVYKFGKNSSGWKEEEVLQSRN
Summary of the method: as §1

CRX = CRX (Homo sapiens, UniProt O43186 1-299); details: protein: recombinant; tags: N-terminal GST; dsDNA, one strand shown
Chain of CRX (O43186 whole entry): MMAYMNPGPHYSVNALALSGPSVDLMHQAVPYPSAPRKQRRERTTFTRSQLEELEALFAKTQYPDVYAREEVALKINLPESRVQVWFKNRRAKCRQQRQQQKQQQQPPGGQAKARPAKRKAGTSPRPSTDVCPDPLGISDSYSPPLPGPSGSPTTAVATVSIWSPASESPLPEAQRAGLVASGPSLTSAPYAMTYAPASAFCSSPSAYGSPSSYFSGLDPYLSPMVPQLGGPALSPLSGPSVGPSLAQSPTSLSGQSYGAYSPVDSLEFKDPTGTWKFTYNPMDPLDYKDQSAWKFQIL
Summary of the method: as §1

ETV1 = ETV1 (Homo sapiens, UniProt P50549 1-477); details: protein: recombinant; tags: N-terminal GST; dsDNA, one strand shown
Chain of ETV1 (P50549 whole entry): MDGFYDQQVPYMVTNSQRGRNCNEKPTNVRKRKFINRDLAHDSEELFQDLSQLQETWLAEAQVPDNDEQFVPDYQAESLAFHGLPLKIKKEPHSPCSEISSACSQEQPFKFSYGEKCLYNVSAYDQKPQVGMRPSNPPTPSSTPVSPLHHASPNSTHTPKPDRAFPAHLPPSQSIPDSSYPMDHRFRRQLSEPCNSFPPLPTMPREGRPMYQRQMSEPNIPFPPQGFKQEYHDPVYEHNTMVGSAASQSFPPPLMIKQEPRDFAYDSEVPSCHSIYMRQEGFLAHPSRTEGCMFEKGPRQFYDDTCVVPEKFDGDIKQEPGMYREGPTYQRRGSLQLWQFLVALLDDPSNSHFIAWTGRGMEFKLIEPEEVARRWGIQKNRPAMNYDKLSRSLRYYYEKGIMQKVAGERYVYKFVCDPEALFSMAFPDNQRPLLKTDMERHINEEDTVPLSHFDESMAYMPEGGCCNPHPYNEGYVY
Summary of the method: as §1

ATAATT
binding signal (FLI1): 1.31 fold enrichment (6-mer frequency, TF over GST control)
binding signal (ELK1): 1.38 fold enrichment (6-mer frequency, TF over GST control)
binding signal (GABPA): 1.38 fold enrichment (6-mer frequency, TF over GST control)
binding signal (ERG): 1.4 fold enrichment (6-mer frequency, TF over GST control)
binding signal (ELF1): 1.27 fold enrichment (6-mer frequency, TF over GST control)
binding signal (EHF): 1.37 fold enrichment (6-mer frequency, TF over GST control)
binding signal (SPI1): 1.28 fold enrichment (6-mer frequency, TF over GST control)
binding signal (SPIB): 1.39 fold enrichment (6-mer frequency, TF over GST control)
binding signal (ELK3): 1.42 fold enrichment (6-mer frequency, TF over GST control)
binding signal (FEV): 1.25 fold enrichment (6-mer frequency, TF over GST control)
binding signal (ETV5): 1.37 fold enrichment (6-mer frequency, TF over GST control)
binding signal (HSF1): 1.76 fold enrichment (6-mer frequency, TF over GST control)
binding signal (SPIC): 1.41 fold enrichment (6-mer frequency, TF over GST control)
binding signal (ELF4): 1.25 fold enrichment (6-mer frequency, TF over GST control)
binding signal (ELK4): 1.33 fold enrichment (6-mer frequency, TF over GST control)
binding signal (ETV2): 1.5 fold enrichment (6-mer frequency, TF over GST control)
binding signal (ELF3): 1.34 fold enrichment (6-mer frequency, TF over GST control)
binding signal (CRX): 2.16 fold enrichment (6-mer frequency, TF over GST control)
binding signal (ETV1): 1.34 fold enrichment (6-mer frequency, TF over GST control)

— publication PMC7862700, “An all-to-all approach to the identification of sequence-specific readers for epigenetic DNA modifications on cytosine”
